Measurements reported in PubChem BioAssay (NCATS).
Activity calls are given as the source filed them. Calls follow the shape of the dose curve; as a rule, active = well fitted activation curve with a large enough effect; inconclusive = small, poorly fitted or top-dose-only effect; inactive = flat fitted curve, though single readings scatter.

Experiment: Confirmation and Secondary Assay for Modulators of Hemoglobin Beta Chain Splicing at IVS2 705 locus (AID 930); also: % of control where 0% means no effect
Conditions: HeLa EGFP-705 splicing reporter, GFP fluorescence, 48 h; series mostly up to 38.3 µM; activation: at the top concentration
Description: NIH Chemical Genomics Center [NCGC] NIH Molecular Libraries Screening Centers Network [MLSCN] MLSCN Grant: 1 X01 MH080684-01 PI Name: Dr. Ryszard Kole NCGC Assay Overview: Modulation of Alternative Splicing as Therapy Abnormal splicing is associated with a number of diseases, including cancer and genetic diseases such as cystic fibrosis, muscular dystrophy and beta-thalassemia. Alteration of disease associated splicing patterns provides a promising target for treatment. […] Mutations in the second intron of the b-globin gene at positions 654 or 705 are clinically relevant and cause mis-splicing which results in an out of frame gene product. […] EGFP-705 HeLa Cells as screen system. HeLa cell lines were stably transfected with a construct in which the EGFP (enhanced green fluorescent protein) cDNA was interrupted by the second intron of the beta-globin gene (IVS2-705). The ISV2 intron contains mutations which cause mis-splicing of EGFP and premature termination of EGFP which results in a nonfluorescent protein product. […] Expression of the transgene was driven by the CMV promoter. We concluded that a low molecular weight compound, which restored correct splicing of intron 2 would also generate functional EGFP protein, resulting in a fluorescent signal. Thus, the HeLa cells that express the EGFP-705 construct can be used for validation of splice site specificity of compounds identified in primary screening of the ISV2 654 construct.
NCGC Assay Protocol Summary: Confirmatory Screening. Freshly thawed HeLa EGFP-705 cells were seeded in 5 ul of optimem media (Invitrogen) containing 2 % fetal calf serum (Hyclone) and 1x penicillin/streptomycin (Invitrogen) at a concentration of 500 cells per well in 1536-well plates. Cells were incubated overnight at 37C in 5% CO2. The next day, cells were treated with DMSO, 500 nM antisense ISV2 654 PNA control oligo, or library compound and allowed to grow at 37C in 5% CO2 for 2 days. The PNA oligo blocked the mutation site in the intron and allowed proper (wild type) splicing to occur, resulting in full length EGFP expression and also allowed for optimization of the assay parameters. Plates were read in the Acumen Explorer (TTP Labtech) using 488 nm laser excitation and 500-520 nm emission PMT filter in a 1 x 8 uM capture mode. Fluorescnet objects ranging in size from 5 to 250 uM were measured and the total peak GFP intensity for each well was used for data analysis. Keywords: Thalassemia, beta-thalassemia, beta-globin, EGFP, ISV2 654, ISV2 705, SSO, PNA, antisense, splicing, MLSMR, MLSCN, NIH Roadmap, qHTS, NCGC

Structure (SMILES) | activation | outcome
CN(Cc1ccco1)c1ccnc(-c2ccoc2)n1 | -0.371% (inactive) | 
Cc1cccc(CNc2cc(-c3cccnc3)ncn2)c1 | 0.584% (inactive) | 
FC(F)(F)c1ccccc1-c1cncnc1Nc1ccccc1 | -0.5% (inactive) | 
CNc1nc(-c2ccccc2C(F)(F)F)nc2ccccc12 | 1.31% (inactive) | 
c1nc(NCCN2CCOCC2)c2cc(-c3ccc4c(c3)OCO4)ccc2n1 | 0.389% (inactive) | 
Cc1cnc(CNc2ncnc3ccc(-c4ccccc4C#N)cc23)cn1 | -0.395% (inactive) | 
Cc1cccc(CNc2nc(-c3ccccc3CN(C)C)nc3ccccc23)c1 | 0.794% (inactive) | 
COc1cc(O)c(C(=O)/C=C/c2ccc(OC)c(O)c2)c(OC)c1 | 7.07% [at 46.1 µM] (inactive) | 
CN(C)Cc1ccccc1-c1cncnc1NCc1cccs1 | 0.325% (inactive) | 
CN(C)Cc1ccccc1-c1cc(-n2ccnc2)ncn1 | 0.148% (inactive) | 
c1ccc(CNc2ccnc(-c3ccc4c(c3)OCO4)n2)cc1 | 2.04% (inactive) | 
COc1ccc(CNc2nc(-c3ccc(C(=O)N(C)C)cc3)nc3ccccc23)c(OC)c1 | -0.373% (inactive) | 
CN(C)C(=O)c1ccc(-c2ccc3ncnc(NCc4cccnc4)c3c2)cc1 | -0.0883% (inactive) | 
CC(=O)Oc1ccc2c(c1C(C)C)CCC1C(C)(C)CCC[C@@]21C (stereo not given in full) | 2.43% [at 46.1 µM] (inactive) | 
Cc1cccc(CNc2cc(-c3ccoc3)ncn2)c1 | 0.144% (inactive) | 
Cc1noc(C)c1-c1cncnc1NC1CC1 | -0.565% (inactive) | 
O=C(Cc1cccs1)NC1C(=O)N2C(C(=O)[O-])=C(C[n+]3ccccc3)CSC12 (stereo not given) | 0.0246% [at 46.1 µM] (inactive) | 
CN(C)C(=O)c1ccc(-c2nc(NCc3cccnc3)c3ccccc3n2)cc1 | -0.024% (inactive) | 
CC(CCC(=O)O)C1CCC2C3C(O)C[C@@H]4CC(O)CC[C@@]4(C)C3CC[C@@]12C (stereo not given in full) |  | inactive
COc1cccc(-c2nc(N3CCNCC3)c3ccccc3n2)c1 | -0.162% (inactive) | 

Structure (SMILES) | activation | outcome
COc1ccc(CNc2nc(-c3ccoc3)nc3ccccc23)c(OC)c1 | -0.736% (inactive) | 
COc1cccc(-c2nc(Nc3ccncc3)c3ccccc3n2)c1 | -0.211% (inactive) | 
COc1cccc(-c2ccc3ncnc(NCc4ccccc4OC)c3c2)c1 | 0.654% (inactive) | 
N#Cc1cccc(-c2ccc3ncnc(NCc4cccnc4)c3c2)c1 | 1.83% (inactive) | 
Cc1ccccc1-c1cc(-n2ccnc2)ncn1 | -0.0121% (inactive) | 
CN1C(CC(=O)c2ccccc2)CCCC1CC(O)c1ccccc1 (stereo not given) | -0.17% [at 46.1 µM] (inactive) | 
COc1cccc(-c2nc(NCc3cnc(C)cn3)c3ccccc3n2)c1 | 0.988% (inactive) | 
CC1(C)SC2C(NC(=O)Cc3ccccc3)C(=O)N2C1C(=O)O (stereo not given) | -0.626% [at 46.1 µM] (inactive) | 
C[n+]1cccc(C(=O)[O-])c1 | 0.36% (inactive) | 
O=c1ccc2cc(O)c(O)cc2o1 | 2.85% [at 46.1 µM] (inactive) | 
Cc1cccc(CNc2ncnc3ccc(-c4ccccc4C#N)cc23)c1 | 0.379% (inactive) | 
N=c1ccn2c(n1)OC1C(O)C(CO)OC12 (stereo not given) |  | inactive
COc1ccc2[nH]cc(CCNc3ncnc4ccc(-c5ccccc5CN(C)C)cc34)c2c1 | -0.659% (inactive) | 
CS(=O)(=O)Nc1cccc(-c2nc(NCCN3CCOCC3)c3ccccc3n2)c1 | -0.442% (inactive) | 
CN(C)Cc1ccccc1-c1nc(N(C)Cc2ccco2)c2ccccc2n1 | 0.409% (inactive) | 
C=C[C@](C)(O)CCC1C(=C)CC(OC(C)=O)C2C(C)(C)CCCC12C (stereo not given in full) | -0.0354% (inactive) | 
CS(=O)(=O)Nc1cccc(-c2nc(NCc3cccs3)c3ccccc3n2)c1 | 2.58% (inactive) | 
c1ncc(-c2ccc3c(c2)OCO3)c(NCCc2cnc[nH]2)n1 | 0.386% (inactive) | 
CNc1nc(-c2ccccc2OC)nc2ccccc12 | 1.51% (inactive) | 
NC(Cc1ccc(O)c(O)c1)C(=O)O (stereo not given) | -0.094% [at 46.1 µM] (inactive) | 
